According to PubChem BioAssay (Tox21):
Where “and” joins values, the source holds several entries; their conditions need not be identical. Equal entries are not always repeated. Records with an inconclusive call do not appear. A call without a number means that no potency is given here. Some structures have more than one record in an assay (separate samples or runs), and their calls can disagree. Calls of active or inactive are those of the source. Unless noted, calls follow the shape of the dose curve; as a rule, active = well fitted curve in the direction sought with a large enough effect in the repeat runs; inconclusive = weak or mixed curves; inactive = no such curve, though single readings can be large; an effect the other way counts as inactive or inconclusive.

Columns and labels:
[1] = qHTS assay to identify small molecule antagonists of the glucocorticoid receptor (GR) signaling pathway - cell viability counter screen (AID 720693); also: nearly all actives have a fitted effect of over 55% in size; also: potency is read from the fitted curve at half-maximal effect
[2] = qHTS assay for identifying genotoxic compounds that show differential cytotoxicity against isogenic chicken DT40 cell lines with known DNA damage response pathways - wild type cell line (AID 743012); also: nearly all actives have a fitted effect of over 60% in size; also: potency is read from the fitted curve at half-maximal effect
Summary of the method: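 Cells (DT40 wild type, 300/well) are treated with DMSO-dissolved compounds after a ~0.5 h pre-incubation and kept 40 h at 37 C/5% CO2. Viability is then measured by CellTiter-Glo luminescence following 30 min at room temperature.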

[3] = qHTS assay for identifying genotoxic compounds that show differential cytotoxicity against isogenic chicken DT40 cell lines with known DNA damage response pathways - Rev3 mutant cell line (AID 743014); also: nearly all actives have a fitted effect of over 55% in size; also: potency is read from the fitted curve at half-maximal effect
[4] = qHTS assay for identifying genotoxic compounds that show differential cytotoxicity against isogenic chicken DT40 cell lines with known DNA damage response pathways - Rad54/Ku70 mutant cell line (AID 743015); also: nearly all actives have a fitted effect of over 60% in size; also: potency is read from the fitted curve at half-maximal effect
[5] = qHTS assay to identify small molecule antagonists of the androgen receptor (AR) signaling pathway - cell viability counter screen (AID 743033; also: nearly all actives have a fitted effect of over 45% in size; also: potency is read from the fitted curve at half-maximal effect)
[6] = qHTS assay to identify small molecule antagonists of the androgen receptor (AR) signaling pathway using the MDA cell line - cell viability counter screen (AID 743041; also: nearly all actives have a fitted effect of over 45% in size; also: potency is read from the fitted curve at half-maximal effect)
Summary of the method: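 MDA-kb2 AR-luc human breast carcinoma cells (MMTV-luciferase, AR/GR responsive) were treated with compounds plus R1881 agonist for 16 h at 37 °C. Viability was read as CellTiter-Fluor fluorescence in the same wells as the reporter assay.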

[7] = qHTS assay to identify small molecule antagonists of the thyroid receptor (TR) signaling pathway - cell viability counter screen (AID 743064); also: nearly all actives have a fitted effect of over 50% in size; also: potency is read from the fitted curve at half-maximal effect
Summary of the method: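 Viability of T3-stimulated (1 nM final) GH3.TRE-Luc cells is measured by CellTiter-Fluor fluorescence after 23.5 h compound exposure at 37 °C plus 30 min reagent incubation.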

[8] = qHTS assay to identify small molecule antagonists of the thyroid receptor (TR) signaling pathway (AID 743065); also: nearly all actives have a fitted effect of over 55% in size; also: potency is read from the fitted curve at half-maximal effect
Summary of the method: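 GH3.TRE-Luc rat pituitary cells carrying two TR response elements driving luciferase were plated for 4 h, given compound plus 1 nM T3 (final), and incubated 23.5 h at 37 C. ONE-Glo luminescence measured reporter inhibition; CellTiter-Fluor fluorescence tracked cytotoxicity.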

[9] = system: thyroid hormone receptor (rat, GH3 cells); experiment: qHTS assay to identify small molecule agonists of the thyroid receptor (TR) signaling pathway (AID 743066; calls by dose curve)
[10] = target: Estrogen receptor (Homo sapiens) (UniProt P03372); experiment: qHTS assay to identify small molecule antagonists of the estrogen receptor alpha (ER-alpha) signaling pathway (AID 743069; active = well fitted curve in the direction sought with a large enough effect in the signal ratio in the repeat runs, not every such curve was filed as active; the % refers to the signal ratio)
Summary of the method: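 HEK293 cells stably carrying an ER-alpha-UAS-bla beta-lactamase reporter were pre-cultured overnight in 2% charcoal-stripped FBS medium. Test compounds in DMSO were added together with 17beta-estradiol for 18 hr at 37C. Read-out was fluorescence after 2 hr with LiveBLAzer B/G FRET substrate at room temperature.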

[11] = qHTS assay to identify small molecule antagonists of the estrogen receptor alpha (ER-alpha) signaling pathway - cell viability counter screen (AID 743074; calls by dose curve; also: nearly all actives have a fitted effect of over 45% in size; also: potency is read from the fitted curve at half-maximal effect)
[12] = target: Estrogen receptor (Homo sapiens) (UniProt P03372); experiment: qHTS assay to identify small molecule agonists of the estrogen receptor alpha (ER-alpha) signaling pathway (AID 743075; calls by dose curve; also: potency is read from the fitted curve at half-maximal effect)
[13] = target: Estrogen receptor (Homo sapiens) (UniProt P03372); experiment: qHTS assay to identify small molecule agonists of the estrogen receptor alpha (ER-alpha) signaling pathway using the BG1 cell line (AID 743079); conditions: BG1Luc4E2 cells, ERE-luciferase agonist, 22 h; activation: at 70.3 µM (top of the series) unless noted; also: nearly all actives have a fitted effect of over 20% in size; also: potency is read from the fitted curve at half-maximal effect
[14] = qHTS assay to identify small molecule antagonists of the estrogen receptor alpha (ER-alpha) signaling pathway using the BG1 cell line (AID 743080; calls by dose curve;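 also: BG1 cells stimulated with 17beta-estradiol alongside compound; nearly all actives have a fitted effect of over 25% in size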; also: potency is read from the fitted curve at half-maximal effect)
Summary of the method: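 Endogenous full-length ER-alpha in BG1-Luc-4E2 cells drives a stably integrated 4×ERE luciferase gene; compounds were tested against 17beta-estradiol over 21.5 h, with luminescence and multiplexed viability fluorescence recorded.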

[15] = qHTS assay to identify small molecule antagonists of the estrogen receptor alpha (ER-alpha) signaling pathway using the BG1 cell line - cell viability counter screen (AID 743081);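 also: compound given together with 17beta-estradiol as the ER stimulus; nearly all actives have a fitted effect of over 45% in size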; also: potency is read from the fitted curve at half-maximal effect
[16] = target: Aromatase (Homo sapiens) (UniProt P11511); experiment: qHTS assay to identify aromatase inhibitors (AID 743083); also: nearly all actives have a fitted effect of over 55% in size; also: potency is read from the fitted curve at half-maximal effect
Aromatase (Homo sapiens), sequence (P11511 whole entry, looked up): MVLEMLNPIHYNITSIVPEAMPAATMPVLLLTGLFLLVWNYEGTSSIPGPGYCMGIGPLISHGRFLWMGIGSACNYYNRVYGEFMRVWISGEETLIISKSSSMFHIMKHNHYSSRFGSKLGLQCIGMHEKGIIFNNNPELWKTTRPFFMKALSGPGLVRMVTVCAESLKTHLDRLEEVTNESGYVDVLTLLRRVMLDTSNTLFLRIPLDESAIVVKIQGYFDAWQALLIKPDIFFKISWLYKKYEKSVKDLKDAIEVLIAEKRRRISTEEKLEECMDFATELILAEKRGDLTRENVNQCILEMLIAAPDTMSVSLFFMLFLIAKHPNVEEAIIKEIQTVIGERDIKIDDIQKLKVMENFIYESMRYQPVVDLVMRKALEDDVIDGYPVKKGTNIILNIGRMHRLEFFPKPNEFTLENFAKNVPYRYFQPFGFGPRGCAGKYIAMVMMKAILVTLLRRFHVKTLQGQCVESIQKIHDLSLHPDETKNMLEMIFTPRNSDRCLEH

Estrogen receptor (Homo sapiens), sequence (P03372 whole entry, looked up): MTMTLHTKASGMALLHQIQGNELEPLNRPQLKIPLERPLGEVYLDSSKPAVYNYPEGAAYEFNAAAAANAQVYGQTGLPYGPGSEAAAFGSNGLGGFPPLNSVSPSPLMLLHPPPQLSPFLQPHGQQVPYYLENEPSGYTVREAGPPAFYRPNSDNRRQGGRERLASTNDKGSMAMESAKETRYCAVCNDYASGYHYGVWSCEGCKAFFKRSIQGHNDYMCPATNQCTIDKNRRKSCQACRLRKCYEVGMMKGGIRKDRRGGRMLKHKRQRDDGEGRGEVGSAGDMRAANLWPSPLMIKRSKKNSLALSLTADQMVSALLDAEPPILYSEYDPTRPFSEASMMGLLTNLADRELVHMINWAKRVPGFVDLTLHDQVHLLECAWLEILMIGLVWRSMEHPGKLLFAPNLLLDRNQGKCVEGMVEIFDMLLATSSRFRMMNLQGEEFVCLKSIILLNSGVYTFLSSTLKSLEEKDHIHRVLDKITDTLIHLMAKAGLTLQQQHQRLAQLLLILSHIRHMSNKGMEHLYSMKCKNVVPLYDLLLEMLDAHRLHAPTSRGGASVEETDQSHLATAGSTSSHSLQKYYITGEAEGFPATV

Compound	Potency [1]	Potency [2]	Potency [3]	Potency [4]	Potency [5]	Potency [6]	Potency [7]	Potency [8]	Potency [9]	Potency [10]	Potency [11]	Potency [12]	Potency [13]	Potency [14]	Potency [15]	Potency [16]
Clc1ccc(C(Cl)(Cl)Cl)cc1	inactive	inactive	inactive	inactive	inactive	inactive	inactive	inactive	inactive	inactive	inactive	inactive	inactive and 30.6 µM (active)	inactive	inactive	inactive
CN(C)c1ccccc1	inactive	inactive	inactive	inactive	inactive	inactive	inactive	inactive	inactive						inactive	
COP(=O)(NC(C)=O)SC (stereo unspecified)	inactive	inactive and 68.6 µM (active)	inactive and 27.3 µM (active)	inactive and 30.6 µM (active)	inactive	inactive	inactive	inactive	inactive		inactive				inactive	inactive
CC1(C)Cc2cccc(O)c2O1	inactive	inactive	inactive	inactive	inactive	inactive	inactive	inactive	inactive	inactive	inactive	inactive	inactive	inactive	inactive	inactive
CCCCCCCCCCCCCl	inactive	inactive	inactive	inactive	inactive	inactive	inactive	inactive	inactive	inactive	inactive	54.2 µM [activator] (active) and inactive	30.2 µM (active) and inactive	inactive	inactive	inactive
[Cl-].[Cl-].[Cl-].[Fe+3]	inactive	inactive	inactive	inactive	inactive	inactive	inactive	inactive	inactive		inactive				inactive	inactive
Cc1ccc([N+](=O)[O-])cc1	inactive	inactive	inactive	inactive	inactive	inactive	inactive	inactive	inactive	inactive		inactive	inactive	inactive	inactive	inactive
CCCCOCC1CO1 (stereo unspecified)	inactive	inactive	inactive	inactive	inactive	inactive	inactive	inactive	inactive	inactive	inactive	inactive	inactive	inactive	inactive	inactive
Nc1ncn[nH]1	inactive	inactive	inactive	inactive	inactive	inactive	inactive	inactive	inactive		inactive				inactive	inactive
CC(O)CN(CC(C)O)CC(C)O (stereo unspecified)	inactive	inactive	inactive	inactive	inactive	inactive	inactive	inactive	inactive		inactive				inactive	inactive
ClC(Cl)(Cl)Br	inactive	inactive	inactive	inactive	inactive	inactive	inactive	inactive	inactive		inactive				inactive	inactive
O=[N+]([O-])c1ccc(Nc2ccccc2)cc1	43.6 µM (active)	15.4 µM (active)	54.9 µM (active) and 13.7 µM (active)	30.9 µM (active) and 10.9 µM (active)	38.9 µM (active)	61.6 µM (active) and 61.1 µM (active)	48.6 µM (active)	48.9 µM (active) and 30.6 µM (active)	inactive			inactive			48.9 µM (active) and 27.3 µM (active)	30.6 µM (active)
Nc1ccc2ccccc2c1	inactive	inactive	inactive and 68.6 µM (active)	inactive	inactive	inactive	inactive	inactive	inactive	inactive		inactive	inactive		inactive	inactive
NC(=O)CN1CCCC1=O	inactive	inactive	inactive	inactive	inactive	inactive	inactive	inactive	inactive		inactive				inactive	inactive
CS(=O)(=O)NC(=O)c1cc(Oc2ccc(C(F)(F)F)cc2Cl)ccc1[N+](=O)[O-]	inactive	inactive	inactive	inactive	inactive	inactive	inactive	inactive	inactive		inactive				inactive	inactive
O=C1C(Cl)=C(Cl)C(=O)c2ccccc21	21.9 µM (active) and 19.5 µM (active)	2.18 µM (active) and 486 nM (active)	972 nM (active) and 969 nM (active)	2.18 µM (active) and 545 nM (active)	4.91 µM (active) and 7.76 µM (active)	inactive	30.7 µM (active) and 5.45 µM (active)	3.07 µM (active) and 3.44 µM (active)	inactive		43.8 µM (active) and 54.9 µM (active)			30.7 µM (active) and 54.5 µM (active)	inactive	2.18 µM (active) and 3.86 µM (active)
Clc1cccc(Cl)c1	inactive	inactive	inactive	inactive	inactive	inactive	inactive	inactive	inactive		inactive				inactive	inactive
Oc1ccc(Cl)cc1Cl	inactive	inactive	inactive	inactive	inactive	inactive	inactive	inactive	inactive	inactive		inactive	inactive	inactive	inactive	inactive
CNC(=O)CSP(=S)(OC)OC	inactive	inactive	inactive	inactive	inactive	inactive	inactive	inactive	inactive	inactive	inactive	inactive	inactive	inactive	inactive	inactive
CC(C)Nc1ccc(Nc2ccccc2)cc1	inactive	5.96 µM (active) and 17.2 µM (active) and 12.2 µM (active)	10.6 µM (active) and 12.1 µM (active) and 13.7 µM (active)	8.41 µM (active) and 15.3 µM (active) and 10.9 µM (active)	21.8 µM (active) and 49 µM (active)	68.3 µM (active) and 61.1 µM (active)	13.3 µM (active) and 30.6 µM (active)	11.9 µM (active) and 30.5 µM (active) and 17.2 µM (active)	inactive		48.8 µM (active) and 43.6 µM (active)	inactive			inactive	13.3 µM (active) and 27.2 µM (active)
CC(C)Nc1nc(Cl)nc(NC(C)C)n1	inactive	inactive	inactive	inactive	inactive	inactive	inactive	inactive	inactive	inactive	inactive	inactive	inactive	inactive	inactive	inactive
N#CC(c1ccccc1)c1ccccc1	inactive	inactive	inactive	inactive	inactive	inactive	inactive	inactive	inactive		inactive				inactive	inactive
COc1ccc(CO)cc1	inactive	inactive	inactive	inactive	inactive	inactive	inactive	inactive	inactive		inactive				inactive	inactive
CCOP(=O)(OCC)OCC	inactive	inactive	inactive	inactive	inactive	inactive	inactive	inactive	inactive		inactive				inactive	inactive
COc1ccc(C=O)cc1OC	inactive	inactive	inactive	inactive	inactive	inactive	inactive	inactive	inactive	inactive	inactive	inactive	inactive and 6.86 µM (active)	inactive	inactive	inactive
c1ccc2c(c1)Nc1ccccc1S2	inactive			40.9 µM (active)	inactive	inactive	inactive	inactive	inactive	inactive	inactive	inactive	26.6 µM (active) and 38.6 µM (active)	inactive	inactive	inactive
CCCCCCCCCc1ccc(O)cc1				30.9 µM (active)		inactive	39 µM (active)	30.9 µM (active)	inactive	inactive		inactive	6.93 µM (active)	inactive	inactive	49.1 µM (active)
